Values joined by “and” are separate entries in the source; they are usually repeats but may differ in a detail not shown here. Equal entries are not always repeated. The campaign covered roughly 5,500 compounds. About 2,000 (36%) were called active. About 18% were inconclusive and are not listed. No stated cut-off is given here; in the data, active means normalized growth mostly below about 0.91 (no sharp cut-off); inconclusive means no clear call, values can overlap the other calls; inactive means mostly above about 0.92. The list shows a part of the results.
Test: chemical genetic growth profiling, strain panel (AID 1159580);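 further: tested at 20 µM; growth read once vehicle control cultures reached saturation at 30 °C; 1 = growth at the plate median or of vehicle wells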
Details: S. cerevisiae deletion strains, growth OD

Measured: normalized growth

CCN1C[C@@]2(COC)C3[C@@H](OC)[C@H]4[C@@H]1[C@]3(C(OC)C[C@H]2O)C1C[C@@]2(O)[C@H](OC(=O)c3ccccc3)C1[C@]4(OC(C)=O)[C@@H](O)[C@@H]2OC (stereo partly drawn)
inactive: locus YAL021C, strain ccr4, stronger effect = lower value 1.03 | locus YAL026C, strain drs2, stronger effect = lower value 1.02 | locus YAL030W, strain snc1, stronger effect = lower value 1 | locus YBL061C, strain skt5, stronger effect = lower value 1 | locus YBR009C, strain hhf1, stronger effect = lower value 1.06 | locus YBR021W, strain FUR4, stronger effect = lower value 0.985 | locus YBR023C, strain chs3, stronger effect = lower value 1.01 | locus YBR171W, strain sec66, stronger effect = lower value 1.01 | locus YBR229C, strain ROT2, stronger effect = lower value 1.02 | locus YBR231C, strain swc5, stronger effect = lower value 0.995 | locus YBR279W, strain paf1, stronger effect = lower value 1.02 | locus YCL011C, strain gbp2, stronger effect = lower value 1.02 | locus YCL016C, strain dcc1, stronger effect = lower value 0.999 | locus YCL029C, strain bik1, stronger effect = lower value 1.03 | locus YCL061C, strain MRC1, stronger effect = lower value 1 | locus YCL069W, strain vba3, stronger effect = lower value 1 | locus YCR088W, strain abp1, stronger effect = lower value 1 | locus YDL005C, strain med2, stronger effect = lower value 1.01 | locus YDL035C, strain GPR1, stronger effect = lower value 1.03 | locus YDL040C, strain nat1, stronger effect = lower value 1 | locus YDL074C, strain BRE1, stronger effect = lower value 1.03 | locus YDL101C, strain DUN1, stronger effect = lower value 1.02 | locus YDL185W, strain tfp1, stronger effect = lower value 1.04 | locus YDL192W, strain arf1, stronger effect = lower value 1.03 | locus YDR001C, strain nth1, stronger effect = lower value 1.01 | locus YDR069C, strain doa4, stronger effect = lower value 0.985 | locus YDR101C, strain arx1, stronger effect = lower value 1.03 | locus YDR137W, strain rgp1, stronger effect = lower value 1.02 | locus YDR150W, strain NUM1, stronger effect = lower value 1.02 | locus YDR159W, strain sac3, stronger effect = lower value 0.978 | locus YDR162C, strain NBP2, stronger effect = lower value 1.05 | locus YDR195W, strain ref2 0.97 | locus YDR297W, strain sur2, stronger effect = lower value 1.04 | locus YDR318W, strain mcm21, stronger effect = lower value 1.03 | locus YDR334W, strain swr1, stronger effect = lower value 1.02 | locus YDR335W, strain msn5, stronger effect = lower value 1.01 | locus YDR388W, stronger effect = lower value 1.03 | locus YDR392W, strain spt3, stronger effect = lower value 0.907 | locus YDR502C, strain sam2, stronger effect = lower value 1.03 | locus YEL003W, strain gim4, stronger effect = lower value 1.02 | locus YEL037C, strain rad23, stronger effect = lower value 1.01 | locus YEL061C, strain CIN8 (second series), stronger effect = lower value 1.01 | locus YEL061C, strain CIN8, stronger effect = lower value 1.02 | locus YER015W, strain faa2, stronger effect = lower value 1.01 | locus YER016W, strain bim1, stronger effect = lower value 1 | locus YER110C, stronger effect = lower value 1.04 | locus YER111C, strain swi4, stronger effect = lower value 1.01 | locus YER155C, strain BEM2 (second series), stronger effect = lower value 0.973 | locus YER155C, strain BEM2, stronger effect = lower value 1 | locus YER167W, strain BCK2, stronger effect = lower value 1.03 | locus YFR010W, strain ubp6, stronger effect = lower value 1.01 | locus YGL078C, strain dbp3, stronger effect = lower value 1.03 | locus YGL086W, strain mad1, stronger effect = lower value 1.02 | locus YGL167C, strain pmr1, stronger effect = lower value 0.998 | locus YGL173C, strain kem1, stronger effect = lower value 1.02 | locus YGL227W, strain vid30, stronger effect = lower value 1.01 | locus YGL240W, strain doc1, stronger effect = lower value 0.987 | locus YGL248W, strain PDE1, stronger effect = lower value 1.02 | locus YGL253W, strain hxk2, stronger effect = lower value 1.01 | locus YGR135W, strain pre9, stronger effect = lower value 1.03 | locus YGR252W, strain gcn5, stronger effect = lower value 1.01 | locus YHR013C, strain ard1, stronger effect = lower value 0.995 | locus YHR027C, strain rpn1, stronger effect = lower value 1.01 | locus YHR030C, strain SLT2, stronger effect = lower value 1.02 and 0.957 | locus YHR079C, strain IRE1 (second series), stronger effect = lower value 1.03 | locus YHR079C, strain IRE1, stronger effect = lower value 0.967 | locus YHR094C, strain hxt1, stronger effect = lower value 1.03 | locus YHR129C, strain ARP1, stronger effect = lower value 1.02 | locus YHR142W, strain chs7, stronger effect = lower value 1.03 | locus YHR200W, strain rpn10, stronger effect = lower value 1.04 | locus YIL066C, strain RNR3, stronger effect = lower value 1.04 | locus YIL073C, strain SPO22, stronger effect = lower value 1.13 | locus YIL125W, strain kgd1, stronger effect = lower value 1.03 | locus YIR030C, strain dcg1, stronger effect = lower value 1.03 | locus YJL092W, strain hpr5, stronger effect = lower value 1 | locus YJL095W, strain BCK1 (second series), stronger effect = lower value 1.02 | locus YJL095W, strain BCK1, stronger effect = lower value 1.04 and 1 | locus YJL115W, strain asf1, stronger effect = lower value 1.01 | locus YJL129C, strain trk1, stronger effect = lower value 1.01 | locus YJL134W, strain LCB3, stronger effect = lower value 1.01 | locus YJL154C, strain vps35, stronger effect = lower value 1 | locus YJL164C, strain tpk1, stronger effect = lower value 1.02 | locus YJL166W, strain qcr8, stronger effect = lower value 0.989 | locus YJL168C, strain set2, stronger effect = lower value 1.03 | locus YJL187C, strain SWE1 (second series), stronger effect = lower value 1.04 | locus YJL187C, strain SWE1, stronger effect = lower value 1.03 | locus YJR043C, strain POL32, stronger effect = lower value 1.03 | locus YJR066W, strain TOR1, stronger effect = lower value 0.975 | locus YKL009W, strain mrt4, stronger effect = lower value 1.05 | locus YKL068W, stronger effect = lower value 1.05 | locus YKL085W, strain MDH1 (second series), stronger effect = lower value 1.03 | locus YKL085W, strain MDH1, stronger effect = lower value 1.03 | locus YKL160W, strain elf1, stronger effect = lower value 0.963 | locus YKR001C, strain vps1, stronger effect = lower value 1.01 | locus YKR026C, strain gcn3, stronger effect = lower value 1.01 | locus YKR091W, strain srl3, stronger effect = lower value 1.01 | locus YLL001W, strain dnm1, stronger effect = lower value 0.992 | locus YLL026W, stronger effect = lower value 1 | locus YLL041C, strain sdh2, stronger effect = lower value 1.01 | locus YLR027C, strain aat2, stronger effect = lower value 1 | locus YLR039C, strain RIC1, stronger effect = lower value 1.09 | locus YLR058C, strain SHM2, stronger effect = lower value 1.03 | locus YLR102C, strain apc9, stronger effect = lower value 1.03 | locus YLR113W, strain HOG1, stronger effect = lower value 0.94 | locus YLR221C, strain rsa3, stronger effect = lower value 0.999 | locus YLR258W, strain gsy2, stronger effect = lower value 1.01 | locus YLR262C, strain YPT6 (second series), stronger effect = lower value 0.994 | locus YLR262C, strain YPT6, stronger effect = lower value 1.13 | locus YLR268W, strain sec22, stronger effect = lower value 1.02 | locus YLR320W, strain mms22, stronger effect = lower value 0.991 | locus YLR330W, strain CHS5, stronger effect = lower value 1.02 | locus YLR342W, strain FKS1 (second series), stronger effect = lower value 1.02 | locus YLR342W, strain FKS1, stronger effect = lower value 1.01 | locus YLR357W, strain rsc2, stronger effect = lower value 1.01 | locus YLR370C, strain arc18, stronger effect = lower value 1.02 | locus YLR371W, strain rom2, stronger effect = lower value 1.02 | locus YLR384C, strain iki3, stronger effect = lower value 1.01 | locus YLR418C, strain cdc73, stronger effect = lower value 1.04 | locus YML016C, strain PPZ1, stronger effect = lower value 1.02 | locus YML032C, strain rad52, stronger effect = lower value 1.02 | locus YML120C, strain ndi1, stronger effect = lower value 1.01 | locus YML124C, strain tub3, stronger effect = lower value 1.04 | locus YMR058W, strain fet3, stronger effect = lower value 1.01 | locus YMR078C, strain ctf18, stronger effect = lower value 1.06 | locus YMR125W, strain sto1, stronger effect = lower value 0.973 | locus YMR129W, stronger effect = lower value 1.01 | locus YMR205C, strain PFK2, stronger effect = lower value 0.966 | locus YMR223W, strain ubp8, stronger effect = lower value 1.02 | locus YMR231W, strain pep5, stronger effect = lower value 1.01 | locus YMR307W, strain GAS1, stronger effect = lower value 1.01 | locus YNL067W, strain RPL9B, stronger effect = lower value 1.04 | locus YNL071W, strain lat1, stronger effect = lower value 1 | locus YNL128W, strain TEP1, stronger effect = lower value 1.02 | locus YNL183C, strain NPR1, stronger effect = lower value 0.937 | locus YNL209W, strain ssb2, stronger effect = lower value 1.01 | locus YNL233W, strain BNI4, stronger effect = lower value 1.03 | locus YNL248C, strain rpa49, stronger effect = lower value 0.953 | locus YNL250W, strain rad50, stronger effect = lower value 1.04 | locus YNL271C, strain bni1, stronger effect = lower value 1.04 | locus YNL298W, strain CLA4, stronger effect = lower value 1.05 | locus YNL307C, strain MCK1, stronger effect = lower value 1.05 | locus YNL322C, strain KRE1 (second series), stronger effect = lower value 0.998 | locus YNR049C, strain mso1, stronger effect = lower value 1.01 | locus YNR052C, strain pop2, stronger effect = lower value 1.02 | locus YOL012C, strain htz1 1.37 | locus YOL147C, strain pex11, stronger effect = lower value 1.02 | locus YOR001W, strain rrp6, stronger effect = lower value 1 | locus YOR061W, strain CKA2, stronger effect = lower value 1.02 | locus YOR069W, strain VPS5, stronger effect = lower value 1.01 | locus YOR070C, strain gyp1, stronger effect = lower value 1.01 | locus YOR080W, strain dia2, stronger effect = lower value 0.998 | locus YOR083W, strain WHI5, stronger effect = lower value 0.968 | locus YOR106W, strain vam3, stronger effect = lower value 0.988 | locus YOR136W, strain idh2, stronger effect = lower value 1.04 | locus YOR144C, strain elg1, stronger effect = lower value 1.01 | locus YOR184W, strain ser1, stronger effect = lower value 1.02 | locus YOR231W, strain MKK1, stronger effect = lower value 0.966 | locus YOR265W, strain rbl2, stronger effect = lower value 0.999 | locus YOR270C, strain vph1, stronger effect = lower value 0.981 | locus YOR290C, strain snf2, stronger effect = lower value 1 | locus YOR316C, strain cot1, stronger effect = lower value 1.04 | locus YPL051W, strain arl3, stronger effect = lower value 0.988 | locus YPL055C, strain LGE1, stronger effect = lower value 1.05 | locus YPL078C, strain atp4, stronger effect = lower value 0.958 | locus YPL106C, strain sse1, stronger effect = lower value 1 | locus YPL240C, strain hsp82, stronger effect = lower value 1.01 | locus YPL241C, strain CIN2, stronger effect = lower value 1.02 | locus YPL256C, strain CLN2, stronger effect = lower value 0.986 | locus YPR119W, strain clb2, stronger effect = lower value 1.03 | locus YPR141C, strain kar3, stronger effect = lower value 1.03 | locus YPR163C, strain tif3, stronger effect = lower value 1.01 | locus YPR167C, strain met16, stronger effect = lower value 1.04 | strain wtn01, stronger effect = lower value 1.03
